Test results reported in PubChem BioAssay AID1347074 (Center for Chemical Genomics, University of Michigan, 2019).
Out of some 47,000 compounds screened, about 2,800 (6%) were called active. The sample holds actives, similar compounds and a random draw of the others, so the mix is not that of the screen. Cut-off read from the data, not from the text of the source: active = z-score above about 3 (passing the limit was not always enough); inactive = the rest.

These compounds were tested against Endoribonuclease Dicer (Homo sapiens) (UniProt Q9UPY3) (assay: inhibitors of Dicer pre-microRNA processing, primary screen, biochemical, cat-ELCCA, chemiluminescence (AID 1347074;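 note: plate controls were vehicle for no effect and no enzyme for full effect; higher signal means more uncleaved substrate so more Dicer inhibition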)). Conditions: cat-ELCCA pre-miR-21 Dicer processing, at 25 µM, hits give high values.
Endoribonuclease Dicer (Homo sapiens), sequence (Q9UPY3 whole entry, looked up): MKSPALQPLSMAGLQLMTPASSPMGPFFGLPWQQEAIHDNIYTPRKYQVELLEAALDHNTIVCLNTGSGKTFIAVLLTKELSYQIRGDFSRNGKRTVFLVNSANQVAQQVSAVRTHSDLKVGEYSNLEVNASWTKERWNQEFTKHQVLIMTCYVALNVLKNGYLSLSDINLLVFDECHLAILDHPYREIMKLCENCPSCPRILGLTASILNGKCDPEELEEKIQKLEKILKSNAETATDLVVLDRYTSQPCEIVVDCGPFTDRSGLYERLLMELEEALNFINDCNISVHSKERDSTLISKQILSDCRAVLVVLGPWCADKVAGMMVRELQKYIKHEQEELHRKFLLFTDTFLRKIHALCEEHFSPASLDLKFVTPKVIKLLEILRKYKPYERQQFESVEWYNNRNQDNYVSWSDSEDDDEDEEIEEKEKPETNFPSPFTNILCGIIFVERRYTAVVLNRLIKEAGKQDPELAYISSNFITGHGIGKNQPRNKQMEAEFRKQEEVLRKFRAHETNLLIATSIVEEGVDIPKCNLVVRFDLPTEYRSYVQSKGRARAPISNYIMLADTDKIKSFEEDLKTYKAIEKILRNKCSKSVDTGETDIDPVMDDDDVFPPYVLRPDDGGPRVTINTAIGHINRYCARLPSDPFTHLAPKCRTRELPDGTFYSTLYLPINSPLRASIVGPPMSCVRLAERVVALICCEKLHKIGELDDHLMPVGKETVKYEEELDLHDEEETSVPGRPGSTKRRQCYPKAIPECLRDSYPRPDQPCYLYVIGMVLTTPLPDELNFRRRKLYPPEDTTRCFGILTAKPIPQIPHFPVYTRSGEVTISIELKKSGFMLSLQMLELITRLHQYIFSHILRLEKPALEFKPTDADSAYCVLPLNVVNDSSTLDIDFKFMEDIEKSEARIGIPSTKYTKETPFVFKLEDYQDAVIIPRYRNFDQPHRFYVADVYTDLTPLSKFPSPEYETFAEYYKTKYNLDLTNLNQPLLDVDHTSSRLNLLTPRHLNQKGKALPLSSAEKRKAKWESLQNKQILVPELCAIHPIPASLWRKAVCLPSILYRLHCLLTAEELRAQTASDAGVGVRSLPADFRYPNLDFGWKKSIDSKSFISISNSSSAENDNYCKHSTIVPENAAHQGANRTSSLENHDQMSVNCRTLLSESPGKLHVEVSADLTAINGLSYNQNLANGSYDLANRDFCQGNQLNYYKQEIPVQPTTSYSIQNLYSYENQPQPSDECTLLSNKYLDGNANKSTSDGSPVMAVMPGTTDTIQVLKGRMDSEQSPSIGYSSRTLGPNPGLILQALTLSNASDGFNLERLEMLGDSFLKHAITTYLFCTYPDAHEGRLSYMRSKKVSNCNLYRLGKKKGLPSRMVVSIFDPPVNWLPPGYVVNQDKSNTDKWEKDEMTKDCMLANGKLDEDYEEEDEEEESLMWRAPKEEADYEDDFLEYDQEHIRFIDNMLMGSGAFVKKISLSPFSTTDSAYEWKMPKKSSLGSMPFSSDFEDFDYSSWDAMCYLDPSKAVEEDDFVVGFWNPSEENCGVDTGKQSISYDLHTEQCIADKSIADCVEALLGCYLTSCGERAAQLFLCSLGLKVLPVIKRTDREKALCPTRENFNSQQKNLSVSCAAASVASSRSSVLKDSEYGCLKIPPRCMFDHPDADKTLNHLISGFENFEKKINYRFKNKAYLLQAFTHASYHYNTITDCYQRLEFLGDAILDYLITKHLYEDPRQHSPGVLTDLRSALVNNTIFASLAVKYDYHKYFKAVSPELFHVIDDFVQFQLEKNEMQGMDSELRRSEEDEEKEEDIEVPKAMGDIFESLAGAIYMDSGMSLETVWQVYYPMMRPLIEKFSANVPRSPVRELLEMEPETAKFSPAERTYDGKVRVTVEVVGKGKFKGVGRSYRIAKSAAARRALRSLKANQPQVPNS

How did the z-score turn out when Cc1ccc(-n2nnnc2-c2cnc3ccccc3c2C)cc1 was run?
Its z-score is -0.58 (inactive).

Which z-score does the source give for COc1ccc(C2CC(=O)C3=C(C2)Nc2ccccc2NC3c2cc(F)ccc2F)cc1 (configuration not stated) here?
Its z-score is 3.99 (active).

For Cc1ccc(/C(O)=C2\C(=O)C(=O)N(CCCN3CCOCC3)C2c2ccc(C)cc2)cc1 (configuration not stated), which z-score is on record?
Its z-score is 0.47 (inactive).

With CCOC(=O)c1sc(SC)c2c1-c1ccccc1N(C)S2(=O)=O as the compound, how does the z-score read?
The z-score was -1.61 (inactive).

Which z-score does the source give for C=CCn1c(SCc2nnc(SCC(=O)c3ccc(Cl)cc3)o2)nnc1-c1ccccc1 here?
Its z-score is 1.72 (inactive).

CCC(C)c1ccccc1OCC(O)CN1C(=O)NC(C)(C)C1=O (configuration not stated) was tested. Which z-score did it give?
Its z-score is 0.96 (inactive).

Which z-score does the source give for CCCCOC(C)n1cc(Br)c(=O)[nH]c1=O (configuration not stated) here?
The z-score was 0.67 (inactive).

With CCOC(=O)C1=C(O)CSC1=Nc1ccc(F)cc1 as the compound, how does the z-score read?
Its z-score is 2.03 (inactive).

CC(C)(C)c1ccc(C(=O)Nc2cc(C#N)c3sc4ccccc4n3c2=O)cc1 was tested. Which z-score did it give?
The z-score was -0.68 (inactive).

For COc1ccc(Nc2nc3ccccc3nc2NS(=O)(=O)c2ccccc2)cc1OC, which z-score is on record?
The z-score was 1.78 (inactive).

For Cc1ccc(-n2c(C)nc3sc4c(c3c2=O)CCC(C)C4)cc1 (configuration not stated), which z-score is on record?
Its z-score is -0.76 (inactive).

For CC(C)OC(=O)Cn1nc(C(F)(F)F)c2c1CCCC2, which z-score is on record?
Its z-score is 0.31 (inactive).

With Cc1cc(C)c(S(=O)(=O)N2CCc3ccccc3C2)c(C)c1 as the compound, how does the z-score read?
Its z-score is 0.07 (inactive).

Which z-score does the source give for O=C(CSc1nc2ccccc2nc1N1CCOCC1)Nc1ccccc1 here?
The z-score was 1.99 (inactive).

Which z-score does the source give for CC(=O)Nc1cc(Sc2ccc(C)cc2)c(F)cc1[N+](=O)[O-] here?
The z-score was -0.55 (inactive).

CC1([N+](=O)[O-])COC(c2ccccc2)OC1 (configuration not stated) was tested. Which z-score did it give?
The z-score was 1.75 (inactive).

For CC(=Nc1ccccc1)c1nc(-c2ccccc2)oc1O, which z-score is on record?
The z-score was 1.37 (inactive).

With Nc1cccc2c(S(=O)(=O)N3CCCCC3)cccc12 as the compound, how does the z-score read?
Its z-score is -1.6 (inactive).

Fc1ccc2onc(-c3cnn(-c4ccccc4)c3)c2c1 was tested. Which z-score did it give?
The z-score was 3.3 (active).

CN(C)c1ccc(NC(=O)C(=O)NCCO)cc1 was tested. Which z-score did it give?
Its z-score is 3.85 (active).

With Cc1nc2ccccc2n1CCOc1ccc(Cl)cc1 as the compound, how does the z-score read?
The z-score was 0.74 (inactive).

For COCCCNC(=S)N/N=C/c1ccccc1Cl, which z-score is on record?
Its z-score is -0.35 (inactive).

For CC(C)(C)OC(=O)NCC(=O)OCc1ccc(CC(=O)O)cc1, which z-score is on record?
The z-score was 3.04 (active).

With COC(=O)C(Cc1c[nH]c2ccccc12)NC(=O)CN1CCCCC1 (configuration not stated) as the compound, how does the z-score read?
The z-score was 4.61 (active).

With O=C1NNC(c2ccccc2)=N/C1=C\c1ccc(Cl)cc1 as the compound, how does the z-score read?
Its z-score is -3.16 (inactive).

How did the z-score turn out when CCn1nc(C)cc1-c1n[nH]c(=S)n1-c1ccccc1 was run?
Its z-score is -0.98 (inactive).

Cc1onc(-c2ccccc2Cl)c1C(=O)OCC(=O)c1ccccc1 was tested. Which z-score did it give?
Its z-score is 4.29 (active).

How did the z-score turn out when Cc1ccc2oc(-c3cccc(N4C(=O)c5cccnc5C4=O)c3)nc2c1 was run?
The z-score was -1 (inactive).

How did the z-score turn out when COCCCNc1nc(-c2ccccc2)cs1 was run?
The z-score was 1.18 (inactive).

O=C1C(=O)N(CCCn2ccnc2)C(c2ccco2)/C1=C(\O)c1ccccc1 (configuration not stated) was tested. Which z-score did it give?
Its z-score is 2.79 (inactive).

Which z-score does the source give for O=C(/C(=N\N=C\c1ccc2c(c1)OCO2)c1ccccc1)c1ccccc1 here?
Its z-score is -1.69 (inactive).

How did the z-score turn out when CC1(C)Cc2c(C#N)c(SCc3nc4ccccc4[nH]3)nc(N3CCOCC3)c2CO1 was run?
The z-score was -1.2 (inactive).

How did the z-score turn out when Cc1cc(C)c(C#N)c(Nc2cccc(Br)c2)n1 was run?
The z-score was 0.66 (inactive).

Which z-score does the source give for Cc1cccc(C2C3=C(CCCC3=O)N=C3c4ccccc4C(=O)C32)c1 (configuration not stated) here?
The z-score was 2.43 (inactive).

Which z-score does the source give for CCCCN1C(=O)C(c2c(C)[nH]n(-c3ccccc3)c2=O)(C(F)(F)F)C2=C1CC(C)(C)CC2=O (configuration not stated) here?
Its z-score is -2.96 (inactive).

How did the z-score turn out when O=C1c2ccccc2C(=O)N1CN1CCC(CCCC2CCN(CN3C(=O)c4ccccc4C3=O)CC2)CC1 was run?
Its z-score is 2.46 (inactive).

With NC(=O)CN1C(=O)C(O)(CC(=O)c2ccc3c(c2)CCCC3)c2ccccc21 (configuration not stated) as the compound, how does the z-score read?
The z-score was -1.03 (inactive).

COC(=O)c1ccccc1-c1c2ccc(=O)cc-2oc2cc(O)ccc12 was tested. Which z-score did it give?
The z-score was 7.57 (active).

How did the z-score turn out when O=C(Nc1cccc(C(F)(F)F)c1)Nc1ccccc1SCc1ccc(Cl)cc1 was run?
The z-score was -1.32 (inactive).

COc1cc(C2C3=C(CC(C)(C)CC3=O)NC3=C2C(=O)CC(C)(C)C3)ccc1O was tested. Which z-score did it give?
Its z-score is 1.78 (inactive).

CN(C)c1ccc(C2Nc3ccccc3NC3=C2C(=O)CC(c2ccc(Cl)cc2)C3)cc1 (configuration not stated) was tested. Which z-score did it give?
The z-score was 1.16 (inactive).

Cn1c2c(c(=O)n(C)c1=O)C(C(=O)Nc1ccc(Cl)cc1)CC(=O)N2 (configuration not stated) was tested. Which z-score did it give?
The z-score was 1.36 (inactive).

With Cc1cc(C(C)(C)C)ccc1NC(=O)COCC(=O)O as the compound, how does the z-score read?
The z-score was 1.34 (inactive).

COC(=O)C1=C(C)NC2=C(C(=O)CC(c3ccccc3)C2)C1c1ccc(C)cc1 (configuration not stated) was tested. Which z-score did it give?
Its z-score is 0.18 (inactive).

For CN1CCc2c(sc3c2C(=O)NC(c2ccc(Br)cc2)N3)C1 (configuration not stated), which z-score is on record?
Its z-score is -0.13 (inactive).

For CCn1c(C(O)c2ccc(C(C)C)cc2)nc2ccccc21 (configuration not stated), which z-score is on record?
The z-score was 1.03 (inactive).

Which z-score does the source give for c1coc(CNc2ncnc3ccccc23)c1 here?
The z-score was -1.16 (inactive).

With O=C(O)c1ccc(NS(=O)(=O)c2cccc3nsnc23)cc1 as the compound, how does the z-score read?
Its z-score is 1.86 (inactive).

For COc1ccc(Nc2ncnc3sc(-c4ccccc4)cc23)c(OC)c1, which z-score is on record?
Its z-score is 8.39 (active).

CC1(C)CC(=O)C=C(Nc2cc(-c3ccc(Cl)cc3)[nH]n2)C1 was tested. Which z-score did it give?
Its z-score is 2.1 (inactive).

Which z-score does the source give for O=C(CC1(O)C(=O)N(CCc2ccccc2)c2ccccc21)c1cccc(-n2cccc2)c1 (configuration not stated) here?
Its z-score is -0.51 (inactive).

Which z-score does the source give for CCOC(=O)c1c(C)[nH]c(=O)c([N+](=O)[O-])c1O here?
Its z-score is 0.2 (inactive).

Brc1ccccc1C1Nc2cccc3cccc(c23)N1 was tested. Which z-score did it give?
The z-score was 5.91 (active).

For O=C1c2cccnc2C(=O)N1c1ccc(-c2nc3ccccc3o2)cc1, which z-score is on record?
The z-score was 2.88 (inactive).

For O=C1CC(=O)CC(c2cccc(Cl)c2)C1, which z-score is on record?
The z-score was -0.3 (inactive).

Which z-score does the source give for CCOC(=O)C1=C(N)Oc2c(Br)cc(Cl)cc2C1C(C#N)C(=O)OCC (configuration not stated) here?
Its z-score is 2.22 (inactive).

Which z-score does the source give for c1ccc(-c2oc3ncn4nc(-c5ccccn5)nc4c3c2-c2ccccc2)cc1 here?
The z-score was -0.36 (inactive).

Which z-score does the source give for COc1ccc2cccc(OC)c2n1 here?
The z-score was -1.05 (inactive).

How did the z-score turn out when C1=C(c2cccs2)CC(c2cccs2)=NN=C1c1cccs1 was run?
The z-score was 3.06 (active).

How did the z-score turn out when O=C(Nc1sc2c(c1C(=O)O)CCCC2)c1cc2ccccc2o1 was run?
The z-score was 0.75 (inactive).

For CCn1c(CSc2nc(-c3ccc(Cl)cc3)cn2-c2ccc(C)cc2)n[nH]c1=S, which z-score is on record?
The z-score was 5.38 (active).

Which z-score does the source give for O=C1c2ccccc2C(=O)C1c1ccccc1 here?
The z-score was 0.31 (inactive).
